The full ranking holds about 140,000 sequences; the median of “enrichment ratio after two sorts for PhoP signalling” is about 0, and the highest 2% start at about 11. This excerpt belongs to a sample that is enriched for the highest values.
B1: PhoQ; a variant is named by its letters at X, in order, P23837 (parent)
chain: MKKLLRLFFPLSLRVRFLLATAAVVLVLSLAYGMVALIGYSVSFDKTTFRLLRGESNLFYTLAKWENNKLHVELPENIDKQSPTMTLIYDENGQLLWAQRDVPWLMKMIQPDWLKSNGFHEIEADVNDTSLLLSGDHSIQQQLQEVREDDDDAEMTHSVAVNVYPATSRMPKLTIVVVDTIPVELKSSYMVWSWFIYVLSANLLLVIPLLWVAAWWSLRPIEALAKEVRELEEHNRELLNPATTRELTSLVRNLNRLLKSERERYDKYRTTLTDLTHSLKTPLXXLQXXLRSLRSEKMSVSDAEPVMLEQISRISQQIGYYLHRASMRGGTLLSRELHPVAPLLDNLTSALNKVYQRKGVNISLDISPEISFVGEQNDFVEVMGNVLDNACKYCLEFVEISARQTDEHLYIVVEDDGPGIPLSKREVIFDRGQRVDTLRPGQGVGLAVAREITEQYEGKIVAGESMLGGARMEVIFGRQHSAPKDE

Variants of: B1
Assay: enrichment ratio after two sorts for PhoP signalling (ratio (wild type AVST 3.29)); higher = more functional
Conditions: with PhoP (E. coli)
With TESA the enrichment ratio was 11.7.
NESQ was tested, and the enrichment ratio was at most 0.25.
In the case of MCSI, the enrichment ratio is reported as 12.5.
For QESA, the enrichment ratio was at most 0.25.
Work on MESI yielded an enrichment ratio of 12.5.
For MQSI, the enrichment ratio was at most 0.25.
HEMY showed an enrichment ratio of at most 0.25.
TSHA showed an enrichment ratio of 3.
In the case of IPQD, the enrichment ratio is reported as at most 0.25.
HTSR showed an enrichment ratio of at most 0.25.
In the case of FRDI, the enrichment ratio is reported as at most 0.25.
TEQS showed an enrichment ratio of 7.71.
Variant GWCG has an enrichment ratio of at most 0.25.
For TLDG, the enrichment ratio was at most 0.25.
Work on PGHR yielded an enrichment ratio of at most 0.25.
Work on TESK yielded an enrichment ratio of 6.64.
Work on TESR yielded an enrichment ratio of 6.55.
Work on TESI yielded an enrichment ratio of 13.5.
QGNK gave an enrichment ratio of at most 0.25.
With RDYI the enrichment ratio was at most 0.25.
For QMSV, the enrichment ratio was 10.5.
TGGN was tested, and the enrichment ratio was 13.9.
Variant FFGN has an enrichment ratio of at most 0.25.
TTGN showed an enrichment ratio of 21.9.
TSGN was tested, and the enrichment ratio was 14.9.
Variant NSGN has an enrichment ratio of at most 0.25.
Work on KSGN yielded an enrichment ratio of at most 0.25.
With QPGN the enrichment ratio was at most 0.25.
For THGN, the enrichment ratio was at most 0.25.
For LTGN, the enrichment ratio was at most 0.25.
For QGGN, the enrichment ratio was 14.7.
Work on KCGN yielded an enrichment ratio of at most 0.25.
For YTGN, the enrichment ratio was at most 0.25.
Variant TNRW has an enrichment ratio of at most 0.25.
With LWKV the enrichment ratio was at most 0.25.
IVDK was tested, and the enrichment ratio was at most 0.25.
With EHTD the enrichment ratio was at most 0.25.
In the case of NKKA, the enrichment ratio is reported as at most 0.25.
MHGI was tested, and the enrichment ratio was at most 0.25.
QKAH showed an enrichment ratio of at most 0.25.
In the case of KQVW, the enrichment ratio is reported as at most 0.25.
Work on ECVR yielded an enrichment ratio of at most 0.25.
For KPPV, the enrichment ratio was at most 0.25.
MMGN was tested, and the enrichment ratio was at most 0.25.
KAGN showed an enrichment ratio of at most 0.25.
Work on MEGN yielded an enrichment ratio of 10.8.
With MCGN the enrichment ratio was 16.3.
MAGN showed an enrichment ratio of 13.5.
With NAGN the enrichment ratio was at most 0.25.
For WWPI, the enrichment ratio was at most 0.25.
Work on DCFD yielded an enrichment ratio of at most 0.25.
MIAD was tested, and the enrichment ratio was at most 0.25.
For MILQ, the enrichment ratio was 14.
In the case of MTYF, the enrichment ratio is reported as 7.02.
MIAA showed an enrichment ratio of 11.7.
MIYI gave an enrichment ratio of 24.3.
Variant MDYF has an enrichment ratio of at most 0.25.
MITA was tested, and the enrichment ratio was at most 0.25.
Work on MIYF yielded an enrichment ratio of 24.3.
Work on MKAA yielded an enrichment ratio of at most 0.25.
In the case of MIFA, the enrichment ratio is reported as at most 0.25.
Variant MIWI has an enrichment ratio of 3.74.
Work on MELQ yielded an enrichment ratio of 3.81.
With KCES the enrichment ratio was at most 0.25.
FVYA showed an enrichment ratio of at most 0.25.
In the case of FGWI, the enrichment ratio is reported as at most 0.25.
Work on LDYV yielded an enrichment ratio of at most 0.25.
With DLSC the enrichment ratio was at most 0.25.
Variant IAQI has an enrichment ratio of at most 0.25.
Variant MISK has an enrichment ratio of at most 0.25.
In the case of MIGH, the enrichment ratio is reported as 18.2.
For MILY, the enrichment ratio was 0.599.
MILA gave an enrichment ratio of 1.31.
Work on MIGF yielded an enrichment ratio of 11.9.
In the case of MIHF, the enrichment ratio is reported as 3.77.
Work on MITH yielded an enrichment ratio of at most 0.25.
With MIMF the enrichment ratio was 0.51.
Variant MITI has an enrichment ratio of 14.6.
MISC showed an enrichment ratio of 23.
MIYH gave an enrichment ratio of 7.94.
Work on MIFC yielded an enrichment ratio of at most 0.25.
NIWL showed an enrichment ratio of at most 0.25.
With WCMF the enrichment ratio was at most 0.25.
Work on KFLW yielded an enrichment ratio of at most 0.25.
SFFA was tested, and the enrichment ratio was at most 0.25.
IEDQ gave an enrichment ratio of at most 0.25.
TAFY showed an enrichment ratio of 2.48.
RVSG was tested, and the enrichment ratio was at most 0.25.
In the case of LAEY, the enrichment ratio is reported as at most 0.25.
GIVQ showed an enrichment ratio of 2.03.
For MIAT, the enrichment ratio was 12.1.
In the case of MIMV, the enrichment ratio is reported as at most 0.25.
Variant MITV has an enrichment ratio of 17.2.
In the case of MIFT, the enrichment ratio is reported as at most 0.25.
In the case of MIAQ, the enrichment ratio is reported as 14.7.
MILT was tested, and the enrichment ratio was at most 0.25.
Work on MSAQ yielded an enrichment ratio of 9.85.
MFAQ showed an enrichment ratio of at most 0.25.
Variant MIWV has an enrichment ratio of at most 0.25.
For HFIN, the enrichment ratio was at most 0.25.
LDFC showed an enrichment ratio of at most 0.25.
MDHH showed an enrichment ratio of at most 0.25.
In the case of PDDC, the enrichment ratio is reported as at most 0.25.
For IFMI, the enrichment ratio was at most 0.25.
In the case of WEFI, the enrichment ratio is reported as at most 0.25.
For SHNC, the enrichment ratio was 0.752.
In the case of KSNC, the enrichment ratio is reported as at most 0.25.
Work on STNC yielded an enrichment ratio of at most 0.25.
THNC was tested, and the enrichment ratio was 11.9.
Work on KCNC yielded an enrichment ratio of at most 0.25.
TCNC showed an enrichment ratio of 14.3.
NHNC gave an enrichment ratio of at most 0.25.
Work on SLNC yielded an enrichment ratio of at most 0.25.
For TGNC, the enrichment ratio was 61.8.
Work on SNNC yielded an enrichment ratio of 18.6.
For RGNC, the enrichment ratio was at most 0.25.
For NGNC, the enrichment ratio was at most 0.25.
Work on SIFT yielded an enrichment ratio of at most 0.25.
PGDY showed an enrichment ratio of at most 0.25.
QRCP was tested, and the enrichment ratio was at most 0.25.
NMAF was tested, and the enrichment ratio was at most 0.25.
For QMGQ, the enrichment ratio was at most 0.25.
For QVAS, the enrichment ratio was at most 0.25.
With SKNA the enrichment ratio was at most 0.25.
DLFK was tested, and the enrichment ratio was at most 0.25.
In the case of DATT, the enrichment ratio is reported as at most 0.25.
SHNF showed an enrichment ratio of 9.74.
Work on NHNQ yielded an enrichment ratio of at most 0.25.
For SHNQ, the enrichment ratio was 0.892.
For TANC, the enrichment ratio was 12.1.
Variant TDNC has an enrichment ratio of 13.4.
With TFNC the enrichment ratio was 2.85.
FDNC was tested, and the enrichment ratio was at most 0.25.
TFNQ was tested, and the enrichment ratio was 13.4.
For THNQ, the enrichment ratio was 30.9.
For KDNC, the enrichment ratio was at most 0.25.
For KANC, the enrichment ratio was at most 0.25.
Work on YCNQ yielded an enrichment ratio of at most 0.25.
Variant IANC has an enrichment ratio of at most 0.25.
TNPA gave an enrichment ratio of at most 0.25.
Work on VGFR yielded an enrichment ratio of at most 0.25.
YITS showed an enrichment ratio of 0.602.
ECNN gave an enrichment ratio of at most 0.25.
Variant KVKT has an enrichment ratio of at most 0.25.
GNYR gave an enrichment ratio of at most 0.25.
Variant DIML has an enrichment ratio of at most 0.25.
MDSL was tested, and the enrichment ratio was at most 0.25.
AHSL gave an enrichment ratio of 0.581.
For MMSL, the enrichment ratio was 6.66.
AQSL gave an enrichment ratio of 7.47.
In the case of AESL, the enrichment ratio is reported as 11.7.
For QESL, the enrichment ratio was 0.967.
NESL was tested, and the enrichment ratio was at most 0.25.
TESL was tested, and the enrichment ratio was 12.5.
In the case of MESL, the enrichment ratio is reported as 13.9.
